We go through ten molecules from PMC5540273 (PLoS ONE, 2017).

Assay [1] relates to GRK7. Conditions: concentration: 1 μM, replicates: in singlicate; n = 1.
The test system of assay [2] is GSK3A. Conditions: n = 1.
Assay [3] has as its system GSK3B. The note with it: n = 1.
For assay [4], the system named is T1, HASPIN.
T1 construct: gene GSG2
Conditions: concentration: 1 μM, replicates: in singlicate; n = 1.

For assay [5], the system named is HCK. The note with it: concentration: 1 μM, replicates: in singlicate; n = 1.
Assay [6] deals with HIPK1. Conditions: concentration: 1 μM, replicates: in singlicate; n = 1.
The test system of assay [7] is HIPK2. Conditions: concentration: 1 μM, replicates: in singlicate; n = 1.
Assay [8] has as its system HIPK3. The note with it: n = 1.
Assay [9] deals with HIPK4. Conditions: n = 1.
The test system of assay [10] is HPK1. The note with it: n = 1.
For assay [11], the system named is HUNK. The note with it: concentration: 1 μM, replicates: in singlicate; n = 1.
In assay [12] the test system is ICK. The note with it: n = 1.
Assay [13] deals with IGF1R. Conditions: n = 1.
For assay [14], the system named is T2, IKK-alpha.
T2 construct: gene CHUK
Conditions: n = 1.

Assay [15] has as its system T3, IKK-beta.
T3 construct: gene IKBKB
Conditions: n = 1.

Assay [16] deals with T4, IKK-epsilon.
T4 construct: gene IKBKE
The note with it: n = 1.

Assay [17] has as its system INSRR. The note with it: n = 1.
Assay [18] has as its system INSR. The note with it: n = 1.
For assay [19], the system named is IRAK1. Conditions: n = 1.
For assay [20], the system named is IRAK3. Conditions: concentration: 1 μM, replicates: in singlicate; n = 1.
[21] abbreviates: concentration: 1 μM, replicates: in singlicate.
[22] abbreviates: concentration: 1 μM,replicates: in singlicate, 1 µM.

Each structure is given as a SMILES string. Several values for one entry are separate records, joined by “and”; a condition that tells them apart may be missing. Identical values can stand only once. Like-named read-outs stand apart in the source and are kept apart here.
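Note: KINOMEscan kinase panel screen.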

As to `Cc1ccc(-c2cc(-c3c[nH]nc3-c3ccccn3)ccn2)cc1` [GW684088], the “%Inh” value was found to be 0% in [1]; 22% in assay [2] (setting [21]); 2% in assay [3] (setting [21]); 35% in assay [4]; 0% in assay [5]; 7% in [6]. Further, the “%Inh” value in [7] is on record as 0%; in [8] (setting [21]), 1%; in [9] (setting [21]) it was 0%; in assay [10] (setting [21]), 24%; in [11], 1%; in assay [12] (setting [21]), 0%. Besides, the “%Inh” value in [13] (setting [21]) is recorded as 36%; in assay [14] (setting [21]), 0%; in [15] (setting [21]) it was 0%; in [16] (setting [21]), 9%; in [17] (setting [21]) it was 0%; in assay [18] (setting [21]) it was 0%. Moreover, the “%Inh” value in assay [19] (setting [21]) is 0%; in assay [20], 7%.

In the case of `O=C1NC(=O)C(N2CCc3ccccc32)=C1c1ccccc1Cl` [SB-373598], the “%Inh” value in [1] was determined as 0%; in assay [2] (setting [21]) it was 4%; in assay [3] (1 µM), 27%; in [4], 100%; in [5] it was 0%; in assay [6], 30%. The “%Inh” value in assay [7] is listed as 24%; in assay [8] (setting [21]), 13%; in [9] (setting [21]), 12%; in assay [10] (setting [21]) it was 0%; in assay [11], 13%; in [12] (setting [21]), 17%. Further, the “%Inh” value stood at 29% in assay [13] (setting [21]); 98.1% in assay [14] (setting [21]); 20% in assay [15] (setting [21]); 30% in assay [16] (setting [21]); 2% in [17] (setting [21]); 23% in [18] (setting [21]). Further, the “%Inh” value is 0% in assay [19] (setting [21]) and 9% in assay [20].

For the molecule `Nc1ncnc2[nH]c(-c3ccccc3)nc12` [AH5015], the “%Inh” value in [1] is on record as 0%; in assay [2] (setting [21]) it was 21%; in [3] (setting [21]), 23%; in assay [4] it was 59%; in assay [5] it was 0%; in assay [6], 19%. The “%Inh” value is reported as 0% in [7]; 39% in [8] (setting [21]); 21% in assay [9] (setting [21]); 39% in assay [10] (setting [21]); 0% in assay [11]; 0% in assay [12] (setting [21]). Further, the “%Inh” value was 3% in [13] (setting [21]); 42% in [14] (setting [21]); 55% in [15] (setting [21]); 0% in assay [16] (setting [21]); 19% in assay [17] (setting [21]); 0% in assay [18] (setting [21]). In addition, the “%Inh” value in [19] (setting [21]) and in assay [20] was 0% throughout.

In the case of `COc1cc2ncnc(Nc3ccc4nc(-c5ccccc5)[nH]c4c3)c2cc1OC.Cl` [GW282450], the “%Inh” value is 0% in assay [1]; 0% in [2] (setting [21]); 22% in [3] (setting [21]); 0% in assay [4]; 0% in [5]; 6% in assay [6]. Also, the “%Inh” value was found to be 0% in assay [7]; 32% in [8] (setting [21]); 35% in assay [9] (setting [21]); 1% in assay [10] (setting [21]); 0% in assay [11]; 4% in assay [12] (setting [21]). Moreover, the “%Inh” value in assay [13] (setting [21]) worked out at 6%; in [14] (setting [21]) it was 0%; in assay [15] (setting [21]) it was 0%; in [16] (setting [21]), 0%; in assay [17] (setting [21]) it was 0%; in assay [18] (setting [21]), 94.3%. For the same molecule, the “%Inh” value amounted to 25% in [19] (setting [21]) and 0% in assay [20].

In the case of `COc1ccccc1CNC(=O)c1cc(C(=O)c2ccccc2C)c[nH]1` [GSK364507], the “%Inh” value is 0% in [1]; 15% in assay [2] (setting [21]); 0% in [3] (setting [21]); 0% in assay [4]; 0% in assay [5]; 0% in [6]. Moreover, the “%Inh” value in [7] was found to be 0%; in assay [8] (setting [21]), 10%; in [9] (setting [21]), 0%; in assay [10] (setting [21]), 26%; in assay [11], 16%; in [12] (setting [21]) it was 11%. The “%Inh” value in assay [13] (setting [21]) came to 7%; in assay [14] (setting [21]), 9%; in assay [15] (setting [21]), 13%; in assay [16] (setting [21]) it was 20%; in assay [17] (setting [21]), 0%; in assay [18] (setting [21]) it was 8%. In addition, the “%Inh” value in assay [19] (setting [21]) is 33%; in assay [20], 0%.

As to `Cn1ccc2ncnc(Oc3ccc(NC(=O)Nc4ccccc4)cc3)c21`, the “%Inh” value came to 0% in assay [1]; 11% in assay [2] (setting [21]); 0% in assay [3] (setting [21]); 24% in assay [4]; 0% in assay [5]; 25% in assay [6]. Besides, the “%Inh” value in [7] was 17%; in [8] (setting [21]) it was 0%; in [9] (setting [21]), 5%; in assay [10] (setting [21]), 0%; in assay [11] it was 0%; in [12] (setting [21]), 0%. Also, the “%Inh” value in assay [13] (setting [21]) was 0%; in assay [14] (setting [21]) it was 5%; in assay [15] (setting [21]), 0%; in [16] (setting [21]), 17%; in assay [17] (setting [21]), 0%; in [18] (setting [21]), 14%. Also, the “%Inh” value in [19] (setting [21]) stood at 7%; in [20], 0%.

With `Cc1cccc(-c2nc(Nc3ccc4[nH]ncc4c3)c3ccccc3n2)n1` [GW857175], the “%Inh” value in [1] came out at 4%; in assay [2] (setting [21]), 14%; in assay [3] (setting [21]), 21%; in [4] it was 68%; in assay [5], 0%; in assay [6] it was 0%. The “%Inh” value is listed as 20% in assay [7]; 35% in assay [8] (setting [21]); 3% in [9] (setting [21]); 54% in [10] (setting [21]); 0% in assay [11]; 17% in [12] (setting [21]). Besides, the “%Inh” value in assay [13] (setting [21]) came to 0%; in [14] (setting [21]) it was 6%; in assay [15] (setting [21]) it was 17%; in assay [16] (setting [21]), 21%; in [17] (setting [21]), 0%; in assay [18] (setting [21]), 9%. Besides, the “%Inh” value came out at 9% in assay [19] (setting [21]) and 3% in assay [20].

As for `O=C(Nc1ccccc1)Nc1cccc(Oc2ccc3nccn3n2)c1`, the “%Inh” value in assay [1] is 0%; in [2] (setting [21]), 50%; in assay [3] (setting [21]), 0%; in [4], 4%; in assay [5] it was 24%; in assay [6] it was 0%. Further, the “%Inh” value is 27% in assay [7]; 0% in assay [8] (setting [21]); 9% in [9] (setting [21]); 33% in [10] (setting [21]); 18% in assay [11]; 0% in [12] (setting [21]). The “%Inh” value in [13] (setting [21]) stood at 0%; in [14] (setting [21]) it was 7%; in [15] (setting [21]) it was 0%; in assay [16] (setting [21]), 0%; in [17] (setting [21]) it was 0%; in assay [18] (setting [21]), 0%. Besides, the “%Inh” value is on record as 9% in assay [19] (setting [21]) and 1% in assay [20].

On to `CSc1nn2c(=O)cc(N3CCOCC3)nc2n1Cc1cccc(C(F)(F)F)c1C` [GSK2363608], for which the “%Inh” value in assay [1] is 0%; in assay [2] (setting [22]) it was 26% and 9%; in assay [3] (setting [22]), 12% and 25%; in [4], 0%; in assay [5] it was 0%; in assay [6], 0%. For the same molecule, the “%Inh” value in assay [7] is 0%; in assay [8] (setting [22]) it was 11% and 15%; in assay [9] (setting [22]) it was 0% and 18%; in [10] (setting [22]), 24% and 36%; in assay [11], 0%; in assay [12] (setting [22]), 0% and 12%. The “%Inh” value was 0% and 7% in assay [13] (setting [22]); 2% and 3% in assay [14] (setting [22]); 26% and 22% in assay [15] (setting [22]); 0% and 13% in assay [16] (setting [22]); 0% and 8% in assay [17] (setting [22]); 6% and 0% in assay [18] (setting [22]). Further, the “%Inh” value in assay [19] (setting [22]) was 5% and 21%; in assay [20], 0%.

With `COc1cc(Nc2nccc(N3CCC(NC(=O)Nc4cc(C)ccc4C)C3)n2)cc(OC)c1OC` (centres unmarked) [GSK1379762], the “%Inh” value in assay [1] amounted to 0%; in assay [2] (setting [21]), 0%; in assay [3] (setting [21]) it was 11%; in assay [4], 0%; in [5], 0%; in assay [6], 0%. The “%Inh” value was determined as 0% in assay [7]; 13% in assay [8] (setting [21]); 0% in [9] (setting [21]); 66% in assay [10] (setting [21]); 0% in assay [11]; 22% in assay [12] (setting [21]). Moreover, the “%Inh” value in [13] (setting [21]) stood at 15%; in assay [14] (setting [21]), 21%; in assay [15] (setting [21]), 17%; in assay [16] (setting [21]), 23%; in assay [17] (setting [21]), 9%; in assay [18] (setting [21]), 0%. In addition, the “%Inh” value in assay [19] (setting [21]) is listed as 58%; in assay [20], 73%.
